# Data reported in ChEMBL document CHEMBL4513216, “Probing the Open Global Health Chemical Diversity Library for Multistage-Active Starting Points for Next-Generation Antimalarials” (ACS Infect Dis, 2020).
# The whole screen tested about 65,000 compounds, of which about 2,100 (3.2%) showed an effect of 50% or more. The median lay at about -52%. This is one part of a sample in which strong results are shown more often than they occur.
# Test system: Plasmodium falciparum
# Assay: Screen against P. falciparum Asexual Blood Stage (ABS), at 5uM
# Format: functional, Dd2
# Settings: tested at 5 uM
row,Structure (SMILES),INHIBITION
1,O=C([C@H]1CCCN1)N1CC2(CCNCC2)c2cc(Cl)ccc21,60.3%
2,CCCn1nccc1NC(=O)CN1CCc2cnc(C(C)C)nc2C1,-4.64%
3,CCOCCNc1nc(-c2ccncc2)nc2c1CCNCC2,-46.1%
4,COc1ccccc1-c1ncc(CN2C[C@H](O)[C@@H](N3CCCC3)C2)s1,16.5%
5,CN1CCC(Oc2ccc(NC(=O)c3ccccc3Br)cc2)CC1,-76%
6,CN(C)Cc1csc(-c2nccn2Cc2ccsc2)c1,17.1%
7,Cn1ccc(C(=O)NC2CCC23CCN(Cc2ccc(F)cc2)CC3)c1 (stereo not given),39.9%
8,NC(=O)C(c1ccc(F)cc1)N1CCN(CCO)CC1 (stereo not given),-133%
9,CN(C)Cc1cnc(C2CCN(C(=O)c3ccc(F)cc3)C2)[nH]1 (stereo not given),-144%
10,O=C(c1cc(Cl)ccc1F)N1CCCC1Cn1cccn1 (stereo not given),-101%
11,COCCN1C[C@@H]2CN(c3cc(OC)ncn3)CCC[C@]2(C(=O)O)C1,-84%
12,O=C(C1CCCC1)N1C[C@@H](c2ccsc2)[C@@H]2CN(C3CCCC3)CC[C@@H]21,54.7%
13,c1coc(-c2nc(CN3CCCC(Cn4cncn4)C3)cs2)c1 (stereo not given),-19.5%
14,COc1ccc(CN2CCc3ncnc(OC(C)C)c3CC2)cc1,63.6%
15,CN1CCO[C@@H]2CN(S(=O)(=O)c3ccccc3)C[C@@H]2C1,-17.9%
16,CS(=O)(=O)N1Cc2cnn(CC3CC3)c2C(COCC2CC2)C1 (stereo not given),-13.5%
17,Cc1ccsc1C(=O)NCc1ccnc(C2CCCOC2)n1 (stereo not given),-57.8%
18,CC(C)C(=O)N1CCCC2(CCCN2CC2CCCC2)C1 (stereo not given),62%
19,Cc1ccc(CCC(=O)N2CCOCC2)cc1Cl,-148%
20,Cc1ccc(N2N=C(C(=O)N(C)Cc3ccco3)NCC2=O)cc1,-13.2%
21,Cc1occc1C(=O)N1C[C@@H]2OCCN(CCN3CCCC3)[C@@H]2C1,-86.8%
22,CN(C)C(C)(C)CNC(=O)C(C)(C)c1ccccc1F,53.3%

row,Structure (SMILES),INHIBITION
1,O=C(C1NCCc2[nH]cnc21)N1CCC2(C=Cc3ccccc32)CC1 (stereo not given),-16.1%
2,COc1ccc(F)c(-c2cc(C)nc(N)n2)c1,-23.9%
3,CCS(=O)(=O)N1CCC2(CCCN(Cc3ccc(F)c(F)c3)C2=O)C1 (stereo not given),-68%
4,COc1cc(F)ccc1-c1cc(N)ccn1,52.7%
5,O=C(Cc1c[nH]c2ccccc12)N1CCC(Nc2cccnn2)CC1,-48%
6,CC(C)(C)NC(=O)C1CSCN1C(=O)CCc1ccco1 (stereo not given),-87.6%
7,CCc1nnsc1C(=O)NC1CCN(CCOc2ccc(Br)cc2)CC1,2.8%
8,Cc1ccc(S(=O)(=O)N2CCC(O)(CN(C)C)C2)cc1 (stereo not given),52%
9,COc1ccc(CN2CCC3(CC2)CCN(c2ncccn2)CC3)cc1,-85.1%
10,Cc1nc(CN2CCc3ncnc(-c4cccnc4)c3CC2)cs1,-30.7%
11,CCN1CCN(C)C(=O)C12CCN(Cc1cccc(C)c1)CC2,41.8%
12,O=C(Cn1ccnc1)N1C[C@@H]2CC[C@H](Oc3ccccc3Cl)[C@@H]2C1,-43.2%
13,COc1cccc(CNCc2c(C(C)C)nn(C)c2N(C)C)c1,-5.49%
14,CC(C)(C)n1ncc2c1CCCC2NCc1cccc2c1OCCO2 (stereo not given),61.5%
15,CCOC(=O)CN(C)Cc1cnc(C)s1,-142%
16,CC(C)(CNC1CCCN(Cc2ccccn2)C1)CN1CCOCC1 (stereo not given),-82.2%
17,Cc1cc(C(=O)N(C)Cc2cnn(C)c2C)n(C)n1,-72.2%
18,COCCCNS(=O)(=O)c1ccc(N2CCCCS2(=O)=O)cc1,-76.7%
19,Cc1cnc(C(=O)N2Cc3cc(Cl)ccc3OC3(CCOCC3)C2)cn1,-30.5%
20,Cc1cc(CN2CCC3(CC2)CC(Nc2ncccn2)CO3)nn1C (stereo not given),-8.44%
21,O=C1NC(c2ccccc2)=N[C@@]12CC[C@@H]1CN(Cc3ccoc3)C[C@@H]12,59.6%
22,Cn1cc(C(=O)NCCc2ccc(OC3CCCC3)cc2)ccc1=O,-53.4%

row,Structure (SMILES),INHIBITION
1,CN(C)CCNc1ncccc1CNC(=O)Nc1cc(F)cc(F)c1,55%
2,NCC1CCCCN1C(=O)Cc1ccc(F)c(F)c1 (stereo not given),9.77%
3,O=S(=O)(NC1CCC12CCN(CC1CCOCC1)CC2)c1ccccc1 (stereo not given),-62.3%
4,COCCNC(=O)c1ccc2c(=O)n3c(nc2c1)CCCC3,-68%
5,CCN(CC)C1CCN(C(=O)c2cc3cc(C)cc(C)c3nc2C)CC1,56.8%
6,COC(=O)c1cccn1C1CCN(Cc2cnc3ccccn23)CC1,-55.1%
7,Cc1nc(C)n(CC2CCCN(CC(=O)Nc3cccnc3)C2)n1 (stereo not given),-133%
8,CCS(=O)(=O)N1CCC2(CC1)CN(c1ccsc1)C(=O)CO2,-0.697%
9,Cc1cc(-c2cnc(N3CCNC(=O)C3)nc2-c2ccncc2)on1,-43.2%
10,Cn1cc(CNCC(c2ccc(Cl)cc2)n2cccn2)cn1 (stereo not given),18.1%
11,Oc1cccc(-c2cc(C3CCN(Cc4cncnc4)C3)ccn2)c1 (stereo not given),-15.3%
12,CN(Cc1ccco1)[C@@H]1CN(Cc2ccncc2)C[C@@H]2CCCO[C@@H]21,9.86%
13,Cc1cc(=O)n(CC(=O)NC(C)C)c(Nc2ccc(F)c(C)c2)n1,-47.4%
14,COCCCNC1N=C(n2nc(C)cc2C)Nc2sc3c(c21)CCCC3 (stereo not given),46.7%
15,CN1CCc2nc(C3CCN(C(=O)CCC4CCCC4)CC3)ncc2C1,-37.6%
16,CC(C)(C)c1nnnn1CC(=O)N(CCC#N)c1ccccc1,-55.4%
17,CC(C)(C)c1cc(CN2C[C@@H]3CC[C@H]2CN(Cc2cscn2)C3)n[nH]1,20.1%
18,CCCNS(=O)(=O)Cc1ccc(Br)cc1,-14.1%
19,COCCCNC(=O)CN1CCOC(c2ccccc2)C1 (stereo not given),-41.4%
20,CN(CCCC1CCCO1)S(=O)(=O)NCc1ccccc1 (stereo not given),-55.1%
21,Fc1cccc(NCc2ncc[nH]2)c1,-155%
